Source: PubChem (several laboratories)
tim23-1 inh = growth inhibitors of tim23-1 mutant yeast | S. cerevisiae tim23-1 growth, BacTiter-Glo luminescence, 24 h | inhibition, % at 20 µM | 330,000 compounds, 1.3% hits | AID 463212;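 active = growth inhibition of the mutant yeast at or above 50%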;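 also: temperature-sensitive mutant grown at 25 °C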
NLRP3 yeast inh = inhibitors of NALP3 inflammasome in yeast; Yeast reconstituted NLRP3/ASC/caspase-1, beta-gal luminescence, 24 h; inhibition, % at 10 µM; 330,000 compounds, 0.39% hits; AID 2825;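 active = inhibition of 50% or more; inactive = inhibition below 50%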
tim10-1 inh = tim10-1 yeast growth inhibition. 330,000 compounds, 2.2% hits. S. cerevisiae tim10-1 ts strain growth, BacTiter-Glo, 24 h. inhibition, % at 20 µM;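 active = inhibition of at least 40%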;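 also: mutant grown at 25 °C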
TIM10 inh = growth inhibitors of TIM10 yeast strain | S. cerevisiae TIM10 strain growth, BacTiter-Glo luminescence, 24 h | inhibition, % at 10 µM | 330,000 compounds, 1.4% hits | AID 463195;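 active = inhibition of 40% or more at the single tested concentration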;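 also: wild-type TIM10 isogenic control strain grown at permissive 25 °C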
PfHsp90 set2 = growth inhibition of yeast expressing Plasmodium Hsp90; S. cerevisiae expressing PfHsp90, BacTiter-Glo ATP, 48 h; yeast lacking PDR1 and PDR3 efflux regulators; AID 504621; 310,000 compounds, 0.32% hits; inhibition, % at 9.4 µM;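 active = every replicate shows inhibition above about 80%, whatever the replicate mean, limit read from the data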
NALP1 inh = inhibitors of NALP1 inflammasome in yeast; 280,000 compounds, 0.61% hits; AID 2071; inhibition, % at 10 µM; S. cerevisiae NALP1/ASC/caspase-1 growth, X-gal OD620, 72 h; in the data active = inhibition mostly above about 24%, no sharp cut-off; inactive = mostly below about 32%
Large screens that a line does not name were inactive. Most compounds without a hit are left out; they make up all but 4.2% or so of the library.

Cc1cccc(CSc2nc3c(cc2C#N)CCC3)c1	none (no result: PfHsp90 set2)
O=C(c1cc(-c2ccccn2)nc2c(Cl)cccc12)N1CCN(C(=O)C2CCCO2)CC1 (stereo not given)	NALP1 inh 38
Cc1ccccc1Nc1cc(C)c2c(O)cccc2n1	NALP1 inh 56
Cc1ccc(CN2CC(C(=O)N3CCN(c4ccccc4O)CC3)CC2=O)cc1 (stereo not given)	none (no result: NALP1 inh)
COc1cc(OC)c(C2=NOC(C(=O)N3CCCc4ccccc43)C2)cc1Cl (stereo not given)	NALP1 inh 37
Cc1nn(-c2nc3ccccc3[nH]2)c(=O)c2ccccc12	PfHsp90 set2 90 (no result: tim23-1 inh, NLRP3 yeast inh, tim10-1 inh, TIM10 inh)
C[C@@]12C(=O)Nc3cc(Cl)ccc3C(=O)N1[C@H]1c3ccccc3OC[C@@H]1[C@@H]2c1ccccc1	none (no result: NALP1 inh)
O=C(CCc1nnc2ccc(NCc3ccccc3)nn12)NC1CCCC1	none
O=C(CCCOc1ccccc1)N1CCCCC1	NALP1 inh 33 (no result: PfHsp90 set2)
Oc1c(Br)cc(Br)c2cccnc12	PfHsp90 set2 107 (no result: tim23-1 inh, NLRP3 yeast inh, tim10-1 inh, TIM10 inh, NALP1 inh)
Oc1ccc(/C=N/NC(=S)Nc2cccnc2)cc1	none (no result: NALP1 inh)
COCCn1c(-c2ccccc2)cnc1SCC(=O)Nc1cccc2ccccc12	NALP1 inh 74
CCN1/C(=C\c2ccc3cc(C)ccc3[n+]2CC)Sc2cc(C)c(C)cc21	PfHsp90 set2 94 (no result: tim23-1 inh, NLRP3 yeast inh, tim10-1 inh, TIM10 inh)
COc1cc(C(=O)Nc2scc(-c3ccc(Br)cc3)c2C(=O)O)cc(OC)c1OC	none
C#CCOC(=O)c1ccc(-n2cncn2)nc1	NALP1 inh 42
COc1cccc(NC(=O)COC(=O)Cc2ccc(Cl)cc2)c1	NALP1 inh 30
O=C1C=CC(=O)N1CCCCCCN1C(=O)C=CC1=O	NALP1 inh 112 (no result: tim23-1 inh, NLRP3 yeast inh, tim10-1 inh, TIM10 inh, PfHsp90 set2)
COc1cc(-c2c(NC(=O)c3ccco3)oc3c(C)cccc3c2=O)cc(OC)c1OC	none
O=C(COC(=O)c1cc(S(=O)(=O)NCc2ccccc2)ccc1O)c1cc2ccccc2o1	none
CC(C)(C)c1cc(C(=O)O)c(CN2CCCCC2)o1	NALP1 inh 38
O=C(c1ccccc1)c1ccc(OCCOCCN2CCN(Cc3ccccc3)CC2)cc1	NALP1 inh 38
COc1ccccc1/C=C/C(=O)OCc1nc2ccccc2c(=O)[nH]1	NALP1 inh 16
COc1ccc(C(=S)N2CCOCC2)cc1OS(=O)(=O)c1ccccc1[N+](=O)[O-]	none
CCOc1ccc(N2CC(C(=O)Nc3ccccc3C(=O)NC3CC3)CC2=O)cc1 (stereo not given)	none
CCOC(=O)c1cc(NC(=O)N(CC)CC)c(C)nc1C	NALP1 inh 37
COc1ccc(C(=O)/C=C/C(=O)N(Cc2ccccc2)C(C(=O)NC2CCCCC2)c2ccncc2)c(O)c1 (stereo not given)	none
O=c1c2cnn(-c3ccccc3)c2ncn1CCc1ccccc1	none
Oc1c(CN2CCN(c3ccccc3)CC2)cc(Br)c2cccnc12	PfHsp90 set2 124 (no result: tim23-1 inh, NLRP3 yeast inh, tim10-1 inh, TIM10 inh)
O=[N+]([O-])/C=C\c1ccc(N2CCCC2)c(F)c1	PfHsp90 set2 106 (no result: tim23-1 inh, NLRP3 yeast inh, tim10-1 inh, TIM10 inh)
COC(=O)C[C@H]1c2cc(C(F)(F)F)ccc2S(=O)(=O)N1Cc1ccc(OC)cc1	none (no result: PfHsp90 set2, NALP1 inh)
Cc1cccc(C2=NN(c3ccc(Br)cc3)[C@@H](C(=O)N3CCOC3=O)[C@@H]2c2ccc(F)cc2)c1	none
CCn1cnc2c(cnn2-c2ccccc2)c1=O	NALP1 inh 36
CN(C)c1cccc(C(=O)Nc2cccc(F)c2)c1	none
O=C(O)/C=C/c1cn(-c2ccccc2)nc1-c1ccc(-c2ccc([N+](=O)[O-])cc2)o1	none
O=C(Cc1ccccc1)Nc1nc(-c2cccs2)cs1	none
COc1ccc(COC(=O)C2CCN(S(=O)(=O)c3ccc(OC)c(OC)c3)CC2)cc1	none (no result: NALP1 inh)
Cc1cccc(C)c1NC(=O)NC1(C(=O)N2CCCC2)CCCCC1	none
CC(C)N1C(=O)/C(=C\c2nc3ccccc3c(=O)[nH]2)c2ccccc21	PfHsp90 set2 98 (no result: tim23-1 inh, NLRP3 yeast inh, tim10-1 inh, TIM10 inh)
Cc1ccc2cccc(OCc3ccc(F)cc3)c2n1	none
Fc1ccc(-c2nc3ccccc3[nH]2)cc1	NALP1 inh 36 (no result: PfHsp90 set2)
CC1CCN(CCCCOc2ccc(Br)cc2)CC1	none
NC(=Nc1nc(-c2ccccn2)cc2ccccc12)c1ccccn1	PfHsp90 set2 142 (no result: tim23-1 inh, NLRP3 yeast inh, tim10-1 inh, TIM10 inh, NALP1 inh)
CCN(CC(=O)Nc1c(F)cccc1F)C(=O)c1ccccn1	none (no result: NALP1 inh)
Oc1cccc2ccc(/C=C/c3ccccc3Cl)nc12	PfHsp90 set2 100
